Screening results (PubChem)
Hits are enriched below; roughly 2.9% of the tested compounds scored in any of these assays.
EP2 antag: human EP2 receptor antagonists, primary screen, TR-FRET cAMP, C6 glioma cells; Prostaglandin E2 receptor EP2 subtype (Homo sapiens), P43116; C6 glioma cells expressing human EP2; cells stimulated with saturating PGE2; AID 1422, 2008; 260,000 tested, 0.52% active; inhibition, % at 25 µM;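 active = percent inhibition above 40 after rounding to a whole number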;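 also: rat C6 glioma host cells with rolipram phosphodiesterase inhibitor present; the protocol text gives 20 µM as final concentration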
Target sequence (P43116 whole entry, looked up): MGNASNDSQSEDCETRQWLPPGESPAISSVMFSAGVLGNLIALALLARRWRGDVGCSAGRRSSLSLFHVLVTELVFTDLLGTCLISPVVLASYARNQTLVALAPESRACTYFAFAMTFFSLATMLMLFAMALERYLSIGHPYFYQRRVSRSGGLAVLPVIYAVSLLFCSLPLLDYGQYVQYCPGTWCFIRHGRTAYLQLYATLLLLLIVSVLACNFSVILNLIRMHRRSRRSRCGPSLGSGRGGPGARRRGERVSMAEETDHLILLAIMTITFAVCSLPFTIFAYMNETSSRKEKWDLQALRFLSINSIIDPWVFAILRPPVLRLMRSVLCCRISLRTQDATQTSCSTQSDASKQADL
PG9 Ab binder: binders of HIV-1 gp120 antibody PG9, primary screen, biochemical, TR-FRET; 360,000 tested, 0.43% active; TR-FRET gp120-PG9 antibody binding; inhibition, % at 6.7 µM; HIV-1 gp120 / PG9 antibody interaction; AID 624416, 2012; in the data active = inhibition above about 8.5%
EP2 mod: EP2 receptor modulators, cAMP readout, primary screen, cell-based, HTRF cAMP, PGE2 stimulation; EP2-expressing cells, cAMP HTRF FRET, PGE2 co-stimulation; induction, % at 25 µM; 260,000 tested, 0.83% active;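 active = compounds whose cAMP rise, as percent of the full-agonist control response, exceeds 60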;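 also: rat C6 glioma line stably carrying human EP2 under a CMV promoter; the protocol text gives 20 µM as final concentration; 100% = response of wells given 1 µM PGE2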
SKN-1 inh: suppressors of acrylamide-induced Pgst-4::GFP reporter in worms, primary screen, SKN-1 inhibitor project, whole organism, uHTS, GFP/RFP fluorescence ratio, strain VP596. C. elegans VP596 Pgst-4::GFP/RFP ratio, 24 h. inhibition, % at 21.8 µM. 360,000 tested, 0.49% active. AID 624304, 2012;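 active = interference check ratio from 0.5 to 1.5 plus GFP to RFP signal ratio inhibition reaching or exceeding a fixed threshold, cut at about 30% in these data, passing the limit was not always enough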
RAM network inh: inhibitors of the yeast RAM network, primary screen, dse1pr::URA3 reporter, 5-FOA selection; S. cerevisiae dse1pr::URA3 reporter, 5-FOA growth OD615, 2 d; analog-sensitive cbk1-as2 kinase mutant strain; inhibition, % at 50 µM; 190,000 tested, 1.8% active; AID 868, 2007;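 active = inhibition above a set limit, 3 SD over mean compound inhibition, cut at about 8.4% in these data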;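 also: 0% = DMSO-only wells with no growth and 100% = 10 µM 1-NA-PP1 full growth; inhibition rescues growth on 5-FOA so higher OD means more RAM inhibition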
Rev-erbA mod: modulators of Rev-erb alpha DNA binding, primary screen, biochemical, FITC-DNA, fluorescence polarization, uHTS; Nuclear receptor subfamily 1 group D member 1 (Homo sapiens), P20393; AID 1259318, 2017; 370,000 tested, 0.79% active; activity, % at 10 µM; Rev-erbα–FITC-DNA binding, 90 min;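 active = activity above about 14%, limit read from the data; passing the limit was not always enough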;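 also: 0% = DMSO wells with 35 nM protein and 100% = DMSO wells with 750 nM protein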
The depositor's hits bear a star; x = no result given.

SMILES	EP2 antag	PG9 Ab binder	EP2 mod	SKN-1 inh	RAM network inh	Rev-erbA mod
OC1(C(O)(c2ccc(-c3ccccc3)cc2)c2ccc(-c3ccccc3)cc2)CCCCC1	43*	x	25	x	x	x
N#CC(C#N)=Cc1ccccc1OCc1ccccc1	13	x	-9	x	x	x
Cc1cc(C(F)(F)F)n(-c2nc(C(=O)Nc3cccnc3)cs2)n1	6	2	10	6	-1	0
CC12CCC(=O)C=C1CCC1C2C(O)CC2(C)C(c3csc(N)n3)CCC12 (configuration not stated)	x	2	x	13	x	2
CCc1nnc(NS(=O)(=O)c2ccc(NC(=S)NC(=O)/C=C/c3ccc(F)cc3)cc2)s1	133*	-2	-11	13	6	2
Cc1ccc(O)c(N=NC2=C(O)CC(C)(C)CC2=O)c1	5	-19	6	18	0	-2
CCn1c(/C=C/c2c(C)n(CC)c3ccccc23)nc2ccccc2c1=O	-1	2	41	-6	6	-3
COc1ccc(N(CC(=O)NC2CCCC2)C(=O)Cn2nnc(-c3ccc(F)cc3)n2)cc1OC	2	x	13	-4	9.3*	-1
CCOC(=O)c1sc(NC(=O)C(CC)Sc2nnc3c4ccccc4n(C(C)C)c3n2)nc1C (configuration not stated)	12	-1	12	-6	8.6*	6
Cc1cc(C)c2cc(C#N)c(SCC(=O)Nc3ccccc3C(F)(F)F)nc2c1	16	x	5	x	x	x
COc1ccc(C(=O)NC(=S)Nc2ccc(S(=O)(=O)Nc3nc(C)cc(C)n3)cc2)cc1	70*	x	-98	x	x	x
COc1ccc(C2C(C(=O)c3cccs3)=C(O)C(=O)N2c2nnc(C)s2)cc1OC (configuration not stated)	7	x	-34	-37	2	x
Cc1cc2ccccc2n1CCNC(=O)c1ccc(Br)o1	11	-2	-34	37*	3	1
O=C(CCNC(=O)c1ccc(Cl)cc1)Nc1ccc(Cl)cc1F	7	-4	-30	-4	3	7
CCCC(=O)N1c2cc(C)ccc2-c2c(ssc2=S)C1(C)C	7	x	67*	x	x	x
O=[N+]([O-])c1ccc(NN=C2c3ccccc3Cc3ccccc32)c([N+](=O)[O-])c1	44*	x	24	x	x	x
C=CCOc1ccccc1NC(=O)c1cnc(N2CCOCC2)nc1	4	x	3	x	x	x
CCOC(=O)c1c(NC(=O)CSc2nc3ccccc3s2)sc(C)c1C	9	0	44	-11	11*	-1
CN(C)C(CNC(=O)c1cc(-c2cccs2)no1)c1ccc(F)cc1 (configuration not stated)	1	x	-89	x	x	x
CCN(CC)c1nc2cc(C)ccc2cc1/C=C(\C#N)C(N)=O	6	-1	63*	11	2	4
Cc1c(C(=O)CN2CCSCC2)c2ccccc2n1C	6	-2	10	1	1	2
CCCCCCOC(=O)C(C#N)c1nc2ccccc2nc1N1CCN(C)CC1 (configuration not stated)	6	-1	16	1	0	6
CCCNC(=O)c1c(NC(=O)c2ccccc2OC)sc2c1CCCC2	15	x	14	x	x	x
CC(C)N1CCN(C(=O)c2ccncc2)CC1	11	x	-67	x	x	x
COc1ccccc1NC(=O)CSc1nnc(-c2ccccc2C)n1C	11	x	2	x	x	x
SMILES	EP2 antag	PG9 Ab binder	EP2 mod	SKN-1 inh	RAM network inh	Rev-erbA mod
Brc1ccc(CSc2ccc3nnc(-c4cccnc4)n3n2)cc1	12	0	5	-1	10*	0
CC(=O)Nc1nc2ccc(Br)cc2s1	x	-3	-25	35*	0	-1
COc1ccc(/C=C/C(=O)NC(=S)Nc2ccc(S(=O)(=O)Nc3nccnc3OC)cc2)cc1	40*	-2	-11	-4	4	-2
O=Cc1ccc(OCc2cccc(C(F)(F)F)c2)cc1O	6	1	63*	8	8	-2
c1ccc(-c2ccc(OCCCNC3CCCC3)cc2)cc1	1	-1	-55	55*	-1	1
CS(=O)(=O)N1N=C(c2cccs2)CC1c1ccccc1O (configuration not stated)	3	-1	28	41*	2	-7
CC(C)(C)[C@@H]1C=C(C(=O)Nc2ccccc2)O[C@H](OCc2ccc(CO)cc2)C1	2	0	23	9	8.5*	0
O=C(Nc1nccs1)c1ccc(-c2ccc(Cl)cc2Cl)o1	8	-2	10	2	9.5*	-4
CCOC(=O)c1c(-c2ccco2)csc1NC(=O)CSc1nnc(N)s1	8	1	6	15	10*	-10
CCC(=O)NCCn1c(C)cc2ccccc21	16	x	-12	39*	1	x
CSc1nc(Cc2ccccc2)nc2ccccc12	12	0	62*	16	-1	9
Cc1cc(NC(=O)CCC(=O)N(CC(=O)NCC2CCCO2)Cc2ccco2)no1 (configuration not stated)	8	x	-8	x	x	x
c1cc(CNc2ccc3c(c2)OCO3)ccn1	15	-4	-3	37*	1	-1
COc1cc(/C=N/OCC(=O)NC2CCCCC2C)ccc1OCc1ccc(Cl)cc1 (configuration not stated)	4	0	4	-4	11*	1
CC(C)NC(=O)C1CCCN1C(=O)Nc1ccc(Br)cc1 (configuration not stated)	7	x	-14	x	x	x
CCOc1cc(CNC2CCCC2)cc(Cl)c1OCc1ccc(F)cc1	11	1	-26	75*	0	-3
OC(CN1CCC(O)(c2ccc(F)cc2)CC1)c1ccc(-c2ccccc2)cc1 (configuration not stated)	22	x	-121	x	x	x
Cc1cc2c(s1)c1cnn(C)c(=O)c1n2Cc1ccc(F)cc1	x	x	-27	x	x	x
CC(/C=C1\SC(=S)N(CC(=O)N2CCN(c3ccccc3)CC2)C1=O)=C\c1ccccc1	5	0	2	5	9.8*	-5
CC(=O)CSc1nnc2c3ccccc3nc(C(C)(C)C)n12	14	1	61*	5	0	3
c1ccc(-c2ccc(-c3ccncn3)cc2)cc1	x	-4	x	56*	x	0
